# Measured values from the supplement of paper PMC10849652.
# The full data set covers some 7,900 targets. This sample favours those with a hit. About 0.6% of all pairs of compound and target were hits. Values without a mark were called inactive.
# What was measured:
# Assay in all cases: log2 fold change, soluble protein after heating vs DMSO (PISA); higher = thermal stabilisation; K562 cells, 10 uM, 30 min; active = over 0.2 and 3.5 SD of the protein, either way, in both replicates (recomputed)
# bafetinib = compound: Cc1ccc(NC(=O)c2ccc(CN3CC[C@H](N(C)C)C3)c(C(F)(F)F)c2)cc1Nc1nccc(-c2cncnc2)n1 [bafetinib]
# In short: (§1)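 K562 cells at 2×10^6 cells/mL were treated with 10 μM compound for 30 min. Aliquots were heated for 3 min across 48°C-58°C, pooled, and extracted in PBS with 0.5% NP-40 at 4°C; soluble protein was the supernatant after 21,000xg for 90 min. Soluble protein was quantified by TMTpro 16plex LC-MS/MS with channel sums equalised, and reported as log2 fold change in thermal stability against DMSO controls, with values from duplicates.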
# [1] = compound: Cc1cccc(CC(=O)N2CCc3c2ccc(-c2cn(C)c4ncnc(N)c24)c3F)n1
# In short: as §1
# nilotinib = compound: Cc1cn(-c2cc(NC(=O)c3ccc(C)c(Nc4nccc(-c5cccnc5)n4)c3)cc(C(F)(F)F)c2)cn1 [nilotinib]
# In short: as §1
# [2] = compound: Cc1nc(Nc2n[nH]c3c2CN(C(=O)N[C@H](CN(C)C)c2ccccc2)C3(C)C)c2sccc2n1
# In short: as §1
# dasatinib = compound: Cc1nc(Nc2ncc(C(=O)Nc3c(C)cccc3Cl)s2)cc(N2CCN(CCO)CC2)n1 [dasatinib]
# In short: as §1
# [3] = compound: Cc1ncc(-c2ccnc(Nc3ccc(S(C)(=O)=O)cc3)n2)n1C(C)C
# In short: as §1
# [4] = compound: Cn1cc(-c2ccc3c(c2)CCN3C(=O)Cc2cccc(C(F)(F)F)c2)c2c(N)ncnc21
# In short: as §1
# [5] = compound: Cn1cc(-c2ccc3nnc(C(F)(F)c4ccc5ncccc5c4)n3n2)cn1
# In short: as §1
# tipifarnib = compound: Cn1cncc1[C@@](N)(c1ccc(Cl)cc1)c1ccc2c(c1)c(-c1cccc(Cl)c1)cc(=O)n2C [tipifarnib]
# In short: as §1
# mubritinib = compound: FC(F)(F)c1ccc(/C=C/c2nc(COc3ccc(CCCCn4ccnn4)cc3)co2)cc1 [mubritinib]
# In short: as §1
# Sequence of UniProt Q13685 (Q13685 whole entry, looked up): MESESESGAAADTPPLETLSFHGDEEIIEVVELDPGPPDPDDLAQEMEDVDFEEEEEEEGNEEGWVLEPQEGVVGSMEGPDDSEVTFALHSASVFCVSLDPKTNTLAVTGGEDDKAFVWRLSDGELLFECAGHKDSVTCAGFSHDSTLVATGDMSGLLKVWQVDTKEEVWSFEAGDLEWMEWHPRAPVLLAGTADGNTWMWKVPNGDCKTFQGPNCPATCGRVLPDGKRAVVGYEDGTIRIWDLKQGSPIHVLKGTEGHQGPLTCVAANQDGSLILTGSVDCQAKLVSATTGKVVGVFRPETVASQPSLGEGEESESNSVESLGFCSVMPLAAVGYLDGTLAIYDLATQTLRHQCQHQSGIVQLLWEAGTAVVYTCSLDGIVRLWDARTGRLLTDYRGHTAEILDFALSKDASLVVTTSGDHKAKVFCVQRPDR
# Sequence of UniProt P35611 (P35611 whole entry, looked up): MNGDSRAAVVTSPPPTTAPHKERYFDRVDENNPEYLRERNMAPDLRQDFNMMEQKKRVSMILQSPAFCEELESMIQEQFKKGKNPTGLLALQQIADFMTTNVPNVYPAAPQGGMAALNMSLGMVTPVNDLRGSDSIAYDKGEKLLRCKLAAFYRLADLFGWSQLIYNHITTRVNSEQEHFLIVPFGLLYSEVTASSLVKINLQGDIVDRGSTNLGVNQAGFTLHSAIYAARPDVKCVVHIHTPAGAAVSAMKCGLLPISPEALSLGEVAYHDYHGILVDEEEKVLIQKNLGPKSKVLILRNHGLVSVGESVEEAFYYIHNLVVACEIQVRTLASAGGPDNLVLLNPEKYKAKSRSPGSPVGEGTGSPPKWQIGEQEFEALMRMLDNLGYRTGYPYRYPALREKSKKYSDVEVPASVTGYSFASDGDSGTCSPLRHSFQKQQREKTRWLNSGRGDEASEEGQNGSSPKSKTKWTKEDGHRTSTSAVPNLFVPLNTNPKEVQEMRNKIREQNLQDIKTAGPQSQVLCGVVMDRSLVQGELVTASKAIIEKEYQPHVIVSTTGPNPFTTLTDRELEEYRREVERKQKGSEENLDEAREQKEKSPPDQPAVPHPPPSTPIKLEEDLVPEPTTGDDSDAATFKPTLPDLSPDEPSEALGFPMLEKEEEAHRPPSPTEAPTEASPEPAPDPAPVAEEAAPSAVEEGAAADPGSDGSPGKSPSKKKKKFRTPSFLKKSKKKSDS
# Sequence of UniProt Q9BR61 (Q9BR61 whole entry, looked up): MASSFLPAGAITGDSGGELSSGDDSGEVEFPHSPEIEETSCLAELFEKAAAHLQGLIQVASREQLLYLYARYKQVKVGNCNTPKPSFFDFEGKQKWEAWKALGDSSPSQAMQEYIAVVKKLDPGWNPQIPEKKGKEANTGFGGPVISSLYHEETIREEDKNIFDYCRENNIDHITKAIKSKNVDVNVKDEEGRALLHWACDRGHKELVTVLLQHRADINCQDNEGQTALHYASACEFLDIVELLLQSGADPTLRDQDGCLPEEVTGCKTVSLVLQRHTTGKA
# Sequence of UniProt P49748 (P49748 whole entry, looked up): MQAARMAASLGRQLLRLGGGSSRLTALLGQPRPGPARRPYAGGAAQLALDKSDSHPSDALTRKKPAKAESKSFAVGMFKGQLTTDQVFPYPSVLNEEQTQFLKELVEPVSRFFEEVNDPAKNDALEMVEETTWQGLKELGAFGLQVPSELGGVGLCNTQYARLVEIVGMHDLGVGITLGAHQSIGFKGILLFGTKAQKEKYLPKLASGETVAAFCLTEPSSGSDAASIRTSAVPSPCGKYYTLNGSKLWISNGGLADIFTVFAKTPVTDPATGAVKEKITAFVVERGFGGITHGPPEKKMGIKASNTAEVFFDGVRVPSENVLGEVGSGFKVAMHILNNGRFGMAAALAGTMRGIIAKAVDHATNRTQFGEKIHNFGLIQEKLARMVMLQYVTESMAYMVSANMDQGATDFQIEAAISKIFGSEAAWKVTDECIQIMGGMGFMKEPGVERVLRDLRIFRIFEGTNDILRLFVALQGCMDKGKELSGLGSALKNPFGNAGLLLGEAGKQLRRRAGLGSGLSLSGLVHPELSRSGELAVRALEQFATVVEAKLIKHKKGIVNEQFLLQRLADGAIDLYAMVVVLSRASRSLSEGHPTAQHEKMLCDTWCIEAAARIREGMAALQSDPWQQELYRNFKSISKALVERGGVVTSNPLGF
# Sequence of UniProt Q8NFV4 (Q8NFV4 whole entry, looked up): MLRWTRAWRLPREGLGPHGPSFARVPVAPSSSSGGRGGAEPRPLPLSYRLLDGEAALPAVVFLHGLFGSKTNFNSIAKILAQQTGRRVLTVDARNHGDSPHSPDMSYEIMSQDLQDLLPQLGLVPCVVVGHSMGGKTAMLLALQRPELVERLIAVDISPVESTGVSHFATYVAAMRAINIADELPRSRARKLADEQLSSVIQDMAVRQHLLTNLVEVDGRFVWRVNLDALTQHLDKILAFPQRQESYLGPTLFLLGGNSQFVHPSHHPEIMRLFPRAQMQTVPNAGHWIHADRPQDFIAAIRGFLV
# Sequence of UniProt Q9Y487 (Q9Y487 whole entry, looked up): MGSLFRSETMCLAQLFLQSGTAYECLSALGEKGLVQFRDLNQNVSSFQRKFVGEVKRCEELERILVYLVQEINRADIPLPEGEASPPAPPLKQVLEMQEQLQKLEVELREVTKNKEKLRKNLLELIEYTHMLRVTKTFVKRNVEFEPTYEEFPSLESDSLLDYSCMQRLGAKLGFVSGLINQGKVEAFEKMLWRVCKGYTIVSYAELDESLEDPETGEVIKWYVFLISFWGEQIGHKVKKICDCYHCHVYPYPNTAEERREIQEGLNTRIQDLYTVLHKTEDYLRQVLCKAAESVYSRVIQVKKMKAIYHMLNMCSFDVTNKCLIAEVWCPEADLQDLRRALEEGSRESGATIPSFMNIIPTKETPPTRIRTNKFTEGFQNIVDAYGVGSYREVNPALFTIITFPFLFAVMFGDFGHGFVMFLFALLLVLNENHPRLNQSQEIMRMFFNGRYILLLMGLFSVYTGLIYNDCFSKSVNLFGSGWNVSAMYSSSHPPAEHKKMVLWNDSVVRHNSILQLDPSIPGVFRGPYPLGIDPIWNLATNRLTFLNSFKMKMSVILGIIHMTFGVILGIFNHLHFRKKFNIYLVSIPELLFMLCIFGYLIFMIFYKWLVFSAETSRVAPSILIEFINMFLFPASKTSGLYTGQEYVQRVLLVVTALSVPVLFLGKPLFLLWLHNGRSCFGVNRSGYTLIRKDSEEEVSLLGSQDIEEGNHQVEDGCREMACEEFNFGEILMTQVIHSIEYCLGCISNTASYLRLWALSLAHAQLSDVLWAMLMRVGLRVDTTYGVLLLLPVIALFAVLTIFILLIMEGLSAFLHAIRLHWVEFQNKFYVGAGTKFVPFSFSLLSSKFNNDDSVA
# Sequence of UniProt P08243 (P08243 whole entry, looked up): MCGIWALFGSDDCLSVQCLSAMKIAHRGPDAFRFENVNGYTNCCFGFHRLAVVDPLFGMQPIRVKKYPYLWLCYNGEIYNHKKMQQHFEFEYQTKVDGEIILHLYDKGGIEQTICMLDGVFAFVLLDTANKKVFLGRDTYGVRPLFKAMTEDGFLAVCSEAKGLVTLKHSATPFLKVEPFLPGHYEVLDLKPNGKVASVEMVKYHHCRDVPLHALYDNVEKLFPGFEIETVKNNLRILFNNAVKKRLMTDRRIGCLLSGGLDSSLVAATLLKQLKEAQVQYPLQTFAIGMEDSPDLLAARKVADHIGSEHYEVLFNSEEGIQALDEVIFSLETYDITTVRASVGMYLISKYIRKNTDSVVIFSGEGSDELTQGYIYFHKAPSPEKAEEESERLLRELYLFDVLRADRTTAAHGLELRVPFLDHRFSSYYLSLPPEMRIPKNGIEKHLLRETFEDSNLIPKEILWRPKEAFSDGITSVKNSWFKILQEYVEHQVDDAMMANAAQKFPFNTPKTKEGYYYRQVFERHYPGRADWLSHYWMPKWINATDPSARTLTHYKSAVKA
# Sequence of UniProt P42025 (P42025 whole entry, looked up): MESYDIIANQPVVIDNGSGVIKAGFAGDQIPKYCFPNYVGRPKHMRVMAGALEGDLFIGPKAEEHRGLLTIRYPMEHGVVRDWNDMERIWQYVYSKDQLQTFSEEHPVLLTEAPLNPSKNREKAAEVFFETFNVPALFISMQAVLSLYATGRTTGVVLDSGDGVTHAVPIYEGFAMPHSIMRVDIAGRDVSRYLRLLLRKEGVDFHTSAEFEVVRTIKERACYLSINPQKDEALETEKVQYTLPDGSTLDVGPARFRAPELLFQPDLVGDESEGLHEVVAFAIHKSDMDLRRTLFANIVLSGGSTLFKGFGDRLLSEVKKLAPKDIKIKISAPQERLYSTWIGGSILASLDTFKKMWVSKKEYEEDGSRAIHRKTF
# Sequence of UniProt Q96F25 (Q96F25 whole entry, looked up): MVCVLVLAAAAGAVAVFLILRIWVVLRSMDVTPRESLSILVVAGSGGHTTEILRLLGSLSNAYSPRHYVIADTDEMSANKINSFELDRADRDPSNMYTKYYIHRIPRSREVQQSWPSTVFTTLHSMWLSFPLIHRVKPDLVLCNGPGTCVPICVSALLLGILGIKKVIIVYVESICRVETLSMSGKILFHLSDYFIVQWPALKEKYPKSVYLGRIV
# Sequence of UniProt Q9Y6E2 (Q9Y6E2 whole entry, looked up): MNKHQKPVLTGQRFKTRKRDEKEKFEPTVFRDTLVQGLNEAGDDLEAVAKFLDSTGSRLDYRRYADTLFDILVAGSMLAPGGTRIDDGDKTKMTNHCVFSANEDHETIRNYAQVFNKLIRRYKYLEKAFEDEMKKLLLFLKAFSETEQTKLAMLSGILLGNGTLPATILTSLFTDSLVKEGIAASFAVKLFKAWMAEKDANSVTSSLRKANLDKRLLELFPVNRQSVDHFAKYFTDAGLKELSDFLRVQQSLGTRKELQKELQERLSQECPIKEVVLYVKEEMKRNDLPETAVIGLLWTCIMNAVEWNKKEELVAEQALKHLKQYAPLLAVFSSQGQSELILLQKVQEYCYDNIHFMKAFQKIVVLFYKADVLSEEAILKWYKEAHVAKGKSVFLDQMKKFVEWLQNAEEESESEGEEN
# Sequence of UniProt O00244 (O00244 whole entry, looked up): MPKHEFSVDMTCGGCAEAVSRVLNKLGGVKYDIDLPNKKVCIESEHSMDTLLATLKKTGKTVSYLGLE
Target,log2 fold change (bafetinib),log2 fold change [1],log2 fold change (nilotinib),log2 fold change [2],log2 fold change (dasatinib),log2 fold change [3],log2 fold change [4],log2 fold change [5],log2 fold change (tipifarnib),log2 fold change (mubritinib)
ABHD11 (UniProt Q8NFV4),0.011,0.175,0.003,-0.006,0.073,0.083,0.024,0.025,0.174,-0.235
ADD1 isoform 3 (UniProt P35611),-0.018,0.068,0.014,-0.02,0.041,-0.093,0.009,0.014,0.015,0.033
ATAD1 (UniProt Q8NBU5),-0.007,0.048,0.02,-0.008,-0.033,-0.002,0.037,-0.026,0.014,-0.028
BUB1B isoform 3 (UniProt O60566),0.03,0.107,-0.089,-0.142,-0.13,0.02,0,0.017,-0.114,0.012
AP2A1 (UniProt O95782),0.052,0.024,-0.008,-0.008,0.045,-0.079,-0.007,-0.066,-0.051,-0.011
ATP13A2 (UniProt Q9NQ11),-0.002,0.001,0.01,0.014,-0.007,0.018,0.045,0.069,0.06,0.108
ARL6IP4 (UniProt Q66PJ3),-0.042,0.002,-0.012,-0.459 (active),0.016,0.013,0.112,-0.038,0.019,0.023
ACIN1 (UniProt Q9UKV3),0.022,-0.037,0.086,-0.444 (active),0.016,-0.065,0.117,-0.027,0.026,0.049
ACADVL isoform 3 (UniProt P49748),-0.093,0,0.032,0.02,-0.016,-0.007,0.022,0.026,-0.01,0.071
ALG14 (UniProt Q96F25),-0.092,0.461 (active),0.061,0.026,0.003,-0.033,0.014,0.126,-0.214,0.003
ATP6V1H (UniProt Q9UI12),-0.057,0.037,-0.015,-0.016,-0.029,0.049,0.025,-0.013,-0.01,0.098
AAR2 (UniProt Q9Y312),-0.019,-0.062,0.058,0.009,-0.006,0.019,-0.079,-0.034,0.004,-0.036
ABITRAM (UniProt Q9NX38),0.016,0.116,-0.327,-0.146,-0.316,-0.442 (active),-0.004,0.026,-0.031,0.046
AKR1C3 (UniProt P42330),0.018,-0.03,0.025,0.004,-0.038,0.078,0.068,0.557 (active),0.862 (active),-0.147
ADK (UniProt P55263),0.201,0,0.122,0.208,0.387 (active),0.07,0.006,0.241,0.291,0.037
ATP6V0A2 (UniProt Q9Y487),-0.041,0.007,0.035,0.006,-0.006,-0.077,-0.019,0.027,0.008,-0.019

Target,log2 fold change (bafetinib),log2 fold change [1],log2 fold change (nilotinib),log2 fold change [2],log2 fold change (dasatinib),log2 fold change [3],log2 fold change [4],log2 fold change [5],log2 fold change (tipifarnib),log2 fold change (mubritinib)
ANK2 (UniProt Q01484),-0.281,-0.034,-0.265,0.041,-0.277,-0.042,0.012,0.01,0.034,-0.141
ATP6V0A1 (UniProt Q93050),-0.078,–,–,–,–,–,–,–,–,–
AAMP (UniProt Q13685),0.011,0.014,0.009,0.005,0.04,0.012,-0.038,-0.028,-0.026,0.02
ATOX1 (UniProt O00244),-0.02,0.043,0.047,0.036,0.161,-0.009,0.174,-0.084,-0.404 (active),0.004
BRIP1 (UniProt Q9BX63),-0.135,-0.011,-0.069,0.036,-0.09,-0.071,0.02,-0.197,-0.101,–
ABHD16A (UniProt O95870),0.132,-0.056,0.177,0.055,0.029,-0.058,0.087,-0.075,-0.01,0.071
BZW2 (UniProt Q9Y6E2),-0.021,0.073,-0.057,-0.04,-0.132,-0.019,0.034,-0.004,-0.158,0.095
BCL9L (UniProt Q86UU0),0.043,0,-0.046,-0.064,0.018,0.053,-0.013,-0.031,0.014,0.026
ASNS (UniProt P08243),-0.055,0.02,0.002,0.021,0,-0.003,0.034,0.015,-0.033,0.012
ATP6AP1 (UniProt Q15904),-0.052,0.025,0.024,-0.041,0.016,-0.041,-0.081,-0.064,0.011,-0.051
BYSL (UniProt Q13895),0.118,0.034,-0.131,0.163,-0.082,0.064,-0.05,-0.003,-0.063,0.062
ACBD6 (UniProt Q9BR61),-0.058,0.063,0.017,-0.085,-0.23,0.057,-0.053,0.056,-0.072,-0.085
ACTR1B (UniProt P42025),-0.062,-0.221,0.034,-0.011,0.034,0.083,-0.011,0.003,0.077,-0.001
ADAM15 (UniProt Q13444),0.067,0.003,-0.11,-0.043,-0.009,0.079,-0.355 (active),0.018,-0.053,–
AGRN (UniProt O00468),0.006,0.001,-0.034,-0.035,0.355,-0.086,0.03,0.162,0.165,-0.079
